Assay outcomes deposited in PubChem by Pan Lab, Icahn School of Medicine at Mount Sinai.
Only a selection was taken, and hits are over-represented in it overall.
ROC1-CUL1 inh: inhibitors of human ROC1-CUL1 ubiquitin ligase activity. P62877+Q13616. in vitro K48 di-Ub FRET, acceptor:donor ratio, 45 min. inhibition, % at 10 µM. 140,000 compounds, 0.6% hits; in the data active means inhibition above about 25%
Target sequence (P62877 whole entry, looked up): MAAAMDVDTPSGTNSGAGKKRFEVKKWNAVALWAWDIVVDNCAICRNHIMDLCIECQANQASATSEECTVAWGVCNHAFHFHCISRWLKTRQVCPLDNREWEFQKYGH
Target sequence (Q13616 whole entry, looked up): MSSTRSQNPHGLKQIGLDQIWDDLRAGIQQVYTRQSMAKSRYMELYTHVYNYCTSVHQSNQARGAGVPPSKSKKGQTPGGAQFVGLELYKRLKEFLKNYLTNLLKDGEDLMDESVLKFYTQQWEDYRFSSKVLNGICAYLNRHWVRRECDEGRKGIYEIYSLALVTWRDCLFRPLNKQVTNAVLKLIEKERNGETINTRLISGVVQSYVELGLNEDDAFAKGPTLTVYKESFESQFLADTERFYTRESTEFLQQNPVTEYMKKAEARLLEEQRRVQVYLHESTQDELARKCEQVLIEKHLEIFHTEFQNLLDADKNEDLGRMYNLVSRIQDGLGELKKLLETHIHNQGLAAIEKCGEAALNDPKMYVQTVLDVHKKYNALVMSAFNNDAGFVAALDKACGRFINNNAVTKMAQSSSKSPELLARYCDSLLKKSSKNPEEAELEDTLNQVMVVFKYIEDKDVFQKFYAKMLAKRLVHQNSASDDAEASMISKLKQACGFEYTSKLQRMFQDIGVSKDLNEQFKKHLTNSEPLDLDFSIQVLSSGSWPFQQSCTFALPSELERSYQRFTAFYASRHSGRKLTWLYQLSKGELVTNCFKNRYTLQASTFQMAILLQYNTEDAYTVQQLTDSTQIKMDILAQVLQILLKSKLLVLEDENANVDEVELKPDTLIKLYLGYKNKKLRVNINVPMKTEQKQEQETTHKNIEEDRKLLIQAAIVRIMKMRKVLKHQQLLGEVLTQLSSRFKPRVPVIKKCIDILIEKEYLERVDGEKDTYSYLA
* hit, by the source's call.

SMILES	ROC1-CUL1 inh
Cc1cc(/C=C2\C(=O)NN(c3ccccc3)C2=O)c(C)n1-c1ccc(Cl)c(Cl)c1	0
COC(=O)C1C(=N)OC2=C(C(=O)CCC2)C1c1cccnc1 (centres undefined)	4
CCc1ccc(N2C(=O)C(Cl)=C(N3CCN(C)CC3)C2=O)cc1	4
Cc1cccc(C)c1-n1nnnc1C1(Nc2ccc(I)cc2)CCCC1	4
NC(=O)c1c(SCC(=O)c2ccccc2)sc(C(=O)c2ccccc2)c1N	31*
COc1cc(C(=O)OC(c2ccccc2)c2ccccc2)cc(OC)c1OC	6
Cc1ccc(/C(=C/C(=O)Nc2cccc(C)c2C)C(=O)O)cc1	2
COc1ccc(-c2nnc(-c3ccc(Cl)cc3)o2)cc1	0
COc1ccc(/C=C2\C(=O)NN(c3ccc(F)cc3)C2=O)cc1	-4
CC(NC(=O)CCC1(Cc2ccc3ccccc3c2)CCC(=O)N1)c1cnn(-c2ccccc2)c1 (centres undefined)	-3
CCOC(=O)c1c(C)n(-c2ccccc2)c2ccc(OC(=O)c3ccccc3Cl)cc12	-2
Cc1cccc(N2C(=O)/C(=C/c3cccn3-c3cccc(C(=O)O)c3)C(=O)NC2=S)c1	15
N=C1/C(=C/c2ccc(-c3ccccc3)o2)C(=O)N=C2SC(c3ccccc3Cl)=NN12	4
O=C(Nc1ccc(-c2cc3ccccc3oc2=O)cc1)c1ccc2ccccc2c1	-12
CN1C(=S)N(c2ccc(Cl)cc2)C(=O)/C1=C/c1cn(CC(=O)NCc2ccco2)c2ccccc12	7
Cc1noc(C)c1C(=O)Nc1ccccc1F	6
Cc1cc(/C=C2\C(=O)NC(=S)N(c3ccc(Cl)cc3)C2=O)c(C)n1-c1sc2c(c1C(=O)Nc1ccccc1)CCCC2	41*
CCOC(=O)c1c(C)sc(-c2c(-c3ccc4c(c3)OCCO4)[nH]c3c2c(=O)n(C)c(=O)n3C)c1O	33*
O=C1S/C(=C\c2cc(Cl)c(O)c(Cl)c2)C(=O)N1c1ccc(Cl)cc1	22
Cc1c(C(=O)N(C)C2CCS(=O)(=O)C2)nnn1-c1ccc(F)cc1 (centres undefined)	1
CCOc1cc(C2C(C(=O)Nc3ccccc3)C(C)=Nc3ncnn32)cc(Br)c1O (centres undefined)	2
CCCN1C(=O)c2ccccc2C1(C)O (centres undefined)	6
COc1cc(C)c(C(=S=O)S(=O)(=O)c2ccccc2)c(C)c1C(C)C	0
COc1cccc(-c2nn(-c3ccccc3)cc2CN(CCO)C(C)C)c1	1
Cc1ccc(N2CC(C(=O)n3nc(C)cc3C)CC2=O)cc1 (centres undefined)	-3
SMILES	ROC1-CUL1 inh
COc1ccc(-c2nnc(COc3ncc(C(F)(F)F)cc3Cl)o2)cc1	1
Cc1ccccc1Cn1nnc2c1C(=O)c1ccccc1C2=O	12
O=C(O)CN1C(=O)/C(=C/c2ccc(F)c(Br)c2)SC1=S	0
Cc1ccc(S(=O)(=O)N=C2Cc3ccccc3N2C)cc1	27*
COc1ccc(N2CCN(S(=O)(=O)Cc3cccc(C)c3)CC2)cc1	5
Cc1ccc(N2C(=O)/C(=C/c3ccc(C(=O)O)cc3)SC2=S)cc1C	-3
COc1ccc(/C=C2/C(=O)NN(c3ccc(Br)cc3)C2=O)cc1	7
O=C(Nc1ccc(Oc2ccccc2F)cc1)C1CCN(CC2CC2)CC1	-2
Cc1ccc(C2c3c(ccc4ccc(O)cc34)OC(=N)C2C#N)cc1 (centres undefined)	3
CC(C)Oc1c(-c2ccccc2)c(=O)c1=O	7
Nc1ccc2c(c1)C/C(=C/c1ccco1)C2=O	31*
Cc1cc(OCCOc2ccc(Cl)cc2/C=C2\C(=O)NN(c3ccccc3)C2=O)ccc1Cl	49*
O=C1CC(c2ccccc2)=Nc2cc(-c3ccc(F)cc3)nn21	9
CCOc1ccccc1NC(=O)CN1CC(C)CC(C)C1 (centres undefined)	19
CCOc1cc(/C=C2\C(=O)NN(c3ccccc3)C2=O)cc(Br)c1OCCCOc1ccc(Cl)cc1	-15
CCOc1cc(/C=C2/C(=O)N(c3cccc(C(=O)O)c3)N=C2C)ccc1OCC(=O)Nc1ccccc1	36*
c1ccc2c(c1)OC1(CCCCC1)c1cnoc1-2	2
O=C(O)c1ccccc1SC1CC(=O)N(c2ccc(I)cc2)C1=O (centres undefined)	5
CCOC(=O)CC(=O)CSc1nc(-c2ccc(F)cc2)c(C)cc1C#N	5
O=C(Oc1ccc(/C=c2\sc3nc4ccccc4n3c2=O)cc1)c1cccs1	-8
Nc1ccc2ccc3cccnc3c2n1	-8
CCOc1cc(-c2ccc(O)cc2)cc(=O)c2c(C)oc(C)c12	-18
CCOC(=O)C1=C(C)N=c2s/c(=C\c3ccc(O)c(Br)c3)c(=O)n2C1c1ccc(OC)cc1 (centres undefined)	35*
CCOc1cc(NC(=O)C(C(F)(F)F)C(F)(F)F)c(OCC)cc1NC(=O)c1ccccc1	67*
O=C(NCc1ccccc1)C1CCCN(C2CCN(CC3CCCC3)CC2)C1 (centres undefined)	-6
SMILES	ROC1-CUL1 inh
Cc1ccccc1NC(=O)CN1C(=O)S/C(=C/c2ccccc2)C1=O	-1
N#CC1=CC2CCCCCCC2=NC1=S (centres undefined)	0
O=C1NN(c2ccc(I)cc2)C(=O)/C1=C\c1ccc(O)cc1O	-15
Cc1ccccc1COc1ccc(Cl)cc1/C=C1\C(=O)NN(c2ccccc2)C1=O	9
COc1cc2c(cc1OC)CN(C1CCCN(C(=O)CCSC)C1)CC2 (centres undefined)	4
CC(C)N1CCNC(=O)C1CC(=O)N(C)Cc1ccc(C(F)(F)F)cc1 (centres undefined)	12
O=C(Nc1ccc2nc(SCC(=O)N3CCOCC3)sc2c1)c1ccc(Br)cc1	-10
Cc1cc(-c2ccccc2)n(-c2c(F)c(F)c(CN3CCOCC3)c(F)c2F)n1	-9
CC1=C(C(=O)NCc2nc(-c3ccccc3NC(=O)c3ccccc3)oc2C)OCCO1	6
COc1ccc(-c2nc(CN3CCC[C@H]3CO)c(C)o2)c(F)c1	-1
COc1ccccc1N1C(=O)c2cccc3c(Nc4cccc(Cl)c4)c([N+](=O)[O-])cc(c23)C1=O	-6
CS(=O)(=O)c1ccccc1C(=O)O	4
COc1ccc(C2C3=C(N=c4s/c(=C/c5ccc(OCc6cccc(C(=O)O)c6)c(OC)c5)c(=O)n42)c2ccccc2CC3)cc1 (centres undefined)	43*
CCOC(=O)C1=C(C)N(c2ccc(C)cc2)C(=O)/C1=C\c1ccccc1	-10
Cc1sc2nc(-c3ccc(-c4ccc(Cl)c(C(=O)O)c4)o3)[nH]c(=O)c2c1C	47*
CC(C(=O)O)N1C(=O)/C(=C\c2ccco2)SC1=S (centres undefined)	53*
